Test results: PubChem BioAssay (NCATS)
Inconclusive results are not listed. A call without a number means that no potency is given here. Active and inactive are the calls of the source. The call rests on the fitted dose curve; in most records, active means well fitted inhibition curve with a large enough effect; inconclusive means small, poorly fitted or top-dose-only effect; inactive means flat fitted curve, though single readings scatter.

These compounds were tested on PAD (assay: qHTS profiling for inhibitors of Plasmodium falciparum proliferation (AID 504749; further: nearly all actives have a fitted effect of over 60% in size)). Conditions: P. falciparum in erythrocytes, SYBR Green DNA, 72 h; series mostly up to 28.7 µM.
Method in brief: (§1)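 SYBR Green fluorescence of parasite DNA, read after lysis and overnight dark incubation, measured growth over 72 h in erythrocyte culture at 0.3% parasitemia and 2.5% hematocrit. Data normalised to DMSO and 0.29 uM artemisinin, with plate-drift correction.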
Potency means the concentration at half of the fitted maximal effect.

Row | SMILES | Potency
1 | CC(C)COCC(CN(Cc1ccccc1)c1ccccc1)N1CCCC1 (stereo not drawn) | inactive
2 | CNC1(C)C2CCC(C2)C1(C)C (stereo not drawn) | inactive
3 | CN(C)CC[C@@H](c1ccc(Br)cc1)c1ccccn1 | inactive
4 | COc1ccc(CN(CCN(C)C)c2ccccn2)cc1 | inactive
5 | CCCC(C(=O)OCCN(CC)CC)(c1ccccc1)c1ccccc1 | 11.2 µM (active)
6 | CC(=O)[C@]1(O)Cc2c(O)c3c(c(O)c2[C@@H](O[C@H]2C[C@H](N)[C@H](O)[C@H](C)O2)C1)C(=O)c1ccccc1C3=O | 5.01 µM (active)
7 | CCN(CC)CCNC(=O)c1cc(S(C)(=O)=O)ccc1OC | inactive
8 | CC1=C(C)C(=O)C(CCCCC#CCCCC#CCO)=C(C)C1=O | 4.47 µM (active)
9 | NC(=Nc1ccccc1)Nc1ccccc1 | inactive
10 | CC1=NS(=O)(=O)c2cc(Cl)ccc2N1 | inactive
11 | O=C1NCN(c2ccccc2)C12CCN(CCCC(c1ccc(F)cc1)c1ccc(F)cc1)CC2 | 5.01 µM (active)
12 | CN(C)CC/C=C1\c2ccccc2COc2ccccc21 | inactive
13 | OC(CCN1CCCCC1)(c1ccccc1)C1CCCCC1 (stereo not drawn) | inactive
14 | O=C1CC2(CCCC2)CC(=O)N1CCCCN1CCN(c2ncccn2)CC1 | inactive
15 | O=C(CCCN1CCC(O)(c2cccc(C(F)(F)F)c2)CC1)c1ccc(F)cc1 | 10 µM (active)

Each compound was assayed on PC15 in the same assay as above. Conditions: P. falciparum in erythrocytes, SYBR Green DNA, 72 h; series mostly up to 28.7 µM.
Method in brief: as §1

Row | SMILES | Potency
16 | CNC1(C)C2CCC(C2)C1(C)C (stereo not drawn) | inactive
17 | CN(C)CCCN1c2ccccc2Sc2ccccc21 | 2 µM (active)
18 | COc1ccc(CN(CCN(C)C)c2ccccn2)cc1 | inactive
19 | CCCC(C(=O)OCCN(CC)CC)(c1ccccc1)c1ccccc1 | 10 µM (active)
20 | CC(=O)[C@]1(O)Cc2c(O)c3c(c(O)c2[C@@H](O[C@H]2C[C@H](N)[C@H](O)[C@H](C)O2)C1)C(=O)c1ccccc1C3=O | 8.91 µM (active)
21 | CN(C(=O)CCCOc1ccc2[nH]c(=O)ccc2c1)C1CCCCC1 | inactive
22 | CCN(CC)CCNC(=O)c1cc(S(C)(=O)=O)ccc1OC | inactive
23 | CC1=C(C)C(=O)C(CCCCC#CCCCC#CCO)=C(C)C1=O | 8.91 µM (active)
24 | CCCN1C[C@H](CSC)C[C@@H]2c3cccc4[nH]cc(c34)C[C@H]21 | inactive
25 | NC(=Nc1ccccc1)Nc1ccccc1 | inactive
26 | CN(C)C/C=C(/c1ccc(Br)cc1)c1cccnc1 | inactive
27 | O=C1NCN(c2ccccc2)C12CCN(CCCC(c1ccc(F)cc1)c1ccc(F)cc1)CC2 | 11.2 µM (active)
28 | CN(C)CC/C=C1\c2ccccc2COc2ccccc21 | inactive
29 | OC(CCN1CCCCC1)(c1ccccc1)C1CCCCC1 (stereo not drawn) | inactive
30 | CC(C)[N+](C)(CCOC(=O)C1c2ccccc2Oc2ccccc21)C(C)C | inactive
31 | O=C1CC2(CCCC2)CC(=O)N1CCCCN1CCN(c2ncccn2)CC1 | inactive
32 | COc1ccc(CCN(C)CCCC(C#N)(c2cc(OC)c(OC)c(OC)c2)C(C)C)cc1OC (stereo not drawn) | inactive

Each compound was assayed on PC26 in the same assay as above. Conditions: P. falciparum in erythrocytes, SYBR Green DNA, 72 h; series mostly up to 28.7 µM.
Method in brief: as §1

Row | SMILES | Potency
33 | COCCOC(=O)C1=C(C)NC(C)=C(C(=O)OC(C)C)C1c1cccc([N+](=O)[O-])c1 (stereo not drawn) | 12 µM (active)
34 | CNC1(C)C2CCC(C2)C1(C)C (stereo not drawn) | inactive
35 | NC(N)=NC(=O)Cc1c(Cl)cccc1Cl | 7.57 µM (active)
36 | CN1C[C@H](C(=O)N[C@]2(C)O[C@@]3(O)[C@@H]4CCCN4C(=O)[C@H](Cc4ccccc4)N3C2=O)C[C@@H]2c3cccc4[nH]cc(c34)C[C@H]21 | 1.2 µM (active)
37 | Cc1nc2ccccn2c(=O)c1CCN1CCC(C(=O)c2ccc(F)cc2)CC1 | inactive
38 | COc1ccc(CN(CCN(C)C)c2ccccn2)cc1 | inactive
39 | CCCC(C(=O)OCCN(CC)CC)(c1ccccc1)c1ccccc1 | 12 µM (active)
40 | CCCCCCCC/C=C\CCCCCCCC(=O)NCc1ccc(O)c(OC)c1 | inactive
41 | CC1=C(C)C(=O)C(CCCCC#CCCCC#CCO)=C(C)C1=O | 7.57 µM (active)
42 | CN(C)C/C=C(/c1ccc(Br)cc1)c1cccnc1 | inactive
43 | CC1=NS(=O)(=O)c2cc(Cl)ccc2N1 | inactive
44 | CC(C)[N+](C)(CCOC(=O)C1c2ccccc2Oc2ccccc21)C(C)C | inactive

What follows are compounds tested on PC49 in the same assay as above. Conditions: P. falciparum in erythrocytes, SYBR Green DNA, 72 h; series mostly up to 28.7 µM.
Method in brief: as §1

Row | SMILES | Potency
45 | COCCOC(=O)C1=C(C)NC(C)=C(C(=O)OC(C)C)C1c1cccc([N+](=O)[O-])c1 (stereo not drawn) | inactive
46 | CC(C)COCC(CN(Cc1ccccc1)c1ccccc1)N1CCCC1 (stereo not drawn) | inactive
47 | CNCCC(Oc1ccccc1OC)c1ccccc1 (stereo not drawn) | 3.16 µM (active)
48 | CCC(=O)c1ccc2c(c1)N(CCCN(C)C)c1ccccc1S2 | inactive
49 | CNC1(C)C2CCC(C2)C1(C)C (stereo not drawn) | inactive
50 | COc1ccc(CN(CCN(C)C)c2ccccn2)cc1 | 0.178 µM (active)
51 | CCCC(C(=O)OCCN(CC)CC)(c1ccccc1)c1ccccc1 | 7.08 µM (active)
52 | CN(C)CCN(Cc1cccs1)c1ccccn1 | 10 µM (active)
53 | CC(=O)[C@]1(O)Cc2c(O)c3c(c(O)c2[C@@H](O[C@H]2C[C@H](N)[C@H](O)[C@H](C)O2)C1)C(=O)c1ccccc1C3=O | 7.08 µM (active)
54 | Brc1c(NC2=NCCN2)ccc2nccnc12 | inactive
55 | COCCCC/C(=N\OCCN)c1ccc(C(F)(F)F)cc1 | inactive
56 | C=CCc1ccccc1OCC(O)CNC(C)C (stereo not drawn) | inactive
57 | CC(C)(C)c1ccc(C(=O)CCCN2CCC(OC(c3ccccc3)c3ccccc3)CC2)cc1 | inactive
58 | NC(N)=N/N=C/c1c(Cl)cccc1Cl | inactive
59 | CN(C)CCCN1c2ccccc2Sc2ccc(C(F)(F)F)cc21 | 8.91 µM (active)
60 | CCN(CC)CCNC(=O)c1cc(S(C)(=O)=O)ccc1OC | inactive
61 | CC1=C(C)C(=O)C(CCCCC#CCCCC#CCO)=C(C)C1=O | inactive
62 | CCCN1C[C@H](CSC)C[C@@H]2c3cccc4[nH]cc(c34)C[C@H]21 | inactive
63 | NC(=Nc1ccccc1)Nc1ccccc1 | inactive
64 | CN(C)C/C=C(/c1ccc(Br)cc1)c1cccnc1 | inactive
65 | CC(C)[N+](C)(CCOC(=O)C1c2ccccc2Oc2ccccc21)C(C)C | inactive
66 | O=C1CC2(CCCC2)CC(=O)N1CCCCN1CCN(c2ncccn2)CC1 | inactive
67 | O=C(CCCN1CCC(O)(c2cccc(C(F)(F)F)c2)CC1)c1ccc(F)cc1 | 7.94 µM (active)
68 | COc1ccc(CCN(C)CCCC(C#N)(c2cc(OC)c(OC)c(OC)c2)C(C)C)cc1OC (stereo not drawn) | inactive
